TDP1 cell noCPT: qHTS for Inhibitors of human tyrosyl-DNA phosphodiesterase 1 (TDP1): qHTS in cells in absence of CPT; DT40 Tdp1-/- hTDP1 cells, no CPT, ATP luminescence, 48 h; Potency, µM (titrated, usually from 46.2 µM), for the others: at the highest dose activity change, negative = growth inhibition, usual class: inhibitors; hit rate 15% among 420,000; further: on the % scale 0 is the no-effect control and ±100 the full control effect; nearly all actives have a fitted effect of over 55% in size
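Stably hTDP1-transfected Tdp1-null chicken DT40 cells were treated with library compounds minus camptothecin and grown for at least 48 hr at 37 °C, after which cellular ATP was quantified by luminescence.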
DT40 TDP1 CPT: qHTS for Inhibitors of human tyrosyl-DNA phosphodiesterase 1 (TDP1): qHTS in cells in presence of CPT; hit rate 12% among 420,000; Potency, µM (highest dose often 46.2 µM), for the others: at the highest dose activity change, negative = growth inhibition, hits mostly inhibitors; chicken DT40 Tdp1-/-;hTDP1 cells + 20 nM CPT, ATP luminescence, 48 h; AID 686979, 2013; further: on the % scale 0 is the no-effect control and ±100 the full control effect; nearly all actives have a fitted effect of over 55% in size
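Cell growth measured by CellTiter-Glo luminescence after a minimum 48 h, 37 C compound exposure with 20 nM CPT in Tdp1-knockout DT40 cells stably expressing hTDP1, seeded 400/well; qHTS titration format.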
HepG2 tox: qHTS for Inhibitors of TGF-b: Cytotox Counterscreen; HepG2 CAGA-GFP viability, ATP luminescence, 18 h; AID 588856, 2011; hit rate 0.76% among 410,000; Potency, µM (top dose mostly 46.1 µM), for inactives: at the top dose activity change, negative = cytotoxicity, most hits filed as cytotoxic
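CellTiter-Glo luminescence gave cytotoxicity after 18 hours at 37 degrees C. The cells were HepG2 CAGA-GFP in 1% FBS DMEM, stimulated with 500 pg/mL TGF-beta after compound addition. %Activity was normalised to no-cell wells (complete cell-killing) and DMSO (no toxicity), and curves were fitted and classified.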
S2 tox: Viability Counterscreen for Primary qHTS for Inhibitors of ATXN expression; S2 cells (HEK-293 line with an ATXN2-luciferase reporter) viability, CellTiter-Fluor protease fluorescence, 24 h; Potency, µM (top dose mostly 56.7 µM), hits mostly cytotoxic; hit rate 0.49% among 400,000; AID 651635, 2014; further: nearly all actives have a fitted effect of over 40% in size
ATXN2 expr inh: Primary qHTS for Inhibitors of ATXN expression; HEK-293 ATXN2-luciferase reporter, luminescence, 24 h; Potency, µM (series often up to 57 µM), for the others: at the highest dose activity change, negative = inhibition, actives largely listed as inhibitors; hit rate 0.72% among 360,000; further: on the % scale 0 is the no-effect control and ±100 the full control effect; nearly all actives have a fitted effect of over 55% in size
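ATXN2-luciferase reporter cells (luciferase flanked by upstream and downstream ATXN2 gene portions) were treated 24 h at 37 °C with compounds at up to 57 uM. SteadyGlo luminescence gave expression; GF-AFC fluorescence gave viability.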
TGFb SMAD3 inh: qHTS for Inhibitors of TGF-b; HepG2 CAGA-GFP TGF-b/SMAD3 reporter, GFP fluorescence, 18 h; TGF-beta stimulated, 500 pg/mL final; Potency, µM (highest dose often 46.1 µM), for inactives: at the highest dose activity, negative = inhibition, usual class: inhibitors; hit rate 1.2% among 410,000; AID 588855, 2011; further: on the % scale 0 is the no-effect control and ±100 the full control effect; nearly all actives have a fitted effect of over 65% in size
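GFP signal (ex488/em500-530) from TGF-beta-stimulated HEPG2 CAGA-GFP cells, 500 pg/mL final, 18 h at 37 degrees C in DMEM plus 1% FBS, normalized to unstimulated and DMSO-stimulated controls.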
The depositor's hits bear a star; i = inactive; ? = inconclusive; · = no result shown; [ ] = remark or other dose. An excerpt weighted towards active compounds, which were near 17% of everything screened. The call rests on the fitted dose curve; in most records, active means well fitted curve in the direction sought with a large enough effect; inconclusive means small, poorly fitted or top-dose-only effect, or another doubt; inactive means no such curve, though single readings can be large; an effect the other way counts as inactive or inconclusive. Potency means the concentration at half of the fitted maximal effect.

SMILES | TDP1 cell noCPT | DT40 TDP1 CPT | HepG2 tox | S2 tox | ATXN2 expr inh | TGFb SMAD3 inh
CC(=O)N1c2ccc(S(=O)(=O)NCCc3ccccc3)cc2CC1C (stereo not drawn) | 12µM* | ? | -48% | ? | · | ?
COC(=O)c1ccccc1NC(=O)Cn1cc(S(=O)(=O)Cc2ccccc2F)c2ccccc21 | 21µM* | 15µM* | -13% | · | · | 0%
CCC(=O)OCCCCCCOc1ccc(C(=O)O)cc1 | 1% | -11% | -20% | i | 1% | -4%
Cc1cccc(OCc2ccc(-c3nc(C#N)c(N4CCC(C(N)=O)CC4)o3)o2)c1 | ? | 16µM* | -41% | ? | 0% | 0%
CCOC(=O)C1=NN(C(=O)c2ccc(OC)cc2)C(O)(c2ccc(Cl)cc2)C1 (stereo not drawn) | ? | ? | -7% | · | -24% | ?
COc1ccccc1N1CCN(CCCCNC(=O)c2ccc3ccccc3c2)CC1 | 21µM* | ? | -38% | ? | -21% | 28%
CCOC(=O)c1ccc(N2C(=O)CC(N3CCCC(C)C3)C2=O)cc1 (stereo not drawn) | ? | 13µM* | 5% | i | -2% | -1%
CC(C)c1ccc(N2C(=O)CSC23C(=O)N(Cc2ccccc2F)c2ccccc23)cc1 (stereo not drawn) | · | · | 1% | i | -2% | 6%
COc1ccc(NC(=O)c2oc3ccc(S(=O)(=O)N4CCC5(CC4)OCCO5)cc3c2C)cc1 | ? | 16µM* | -38% | i | ? | -4%
Cc1cc(C)n(CC(=O)c2cccc([N+](=O)[O-])c2)n1 | ? | -3% | 1% | i | -10%[11.3 µM] | 9%
O=[N+]([O-])c1ccccc1N/N=C/c1cc2ccccc2nc1Cl | ? | 4.1µM* | 0% | ? | -21% | -2%
c1ccc(NC2=NCCN2CC2CCC2)cc1 | -12% | 4% | -1% | i | 5% | 13%
COc1cc(-c2cc(C(=O)Nc3cccc(S(=O)(=O)N(C)C)c3)c3ccccc3n2)cc(OC)c1OC | -24% | -2% | -16% | i | -17% | -10%
Cc1cc(C)cc(N(CC(=O)NCc2ccccc2)C(=O)CCC(=O)Nc2ccccn2)c1 | ? | -2% | 5% | i | -8% | -31%
COc1ccc(CCNCC(=O)Nc2ccc(C)c(Br)c2)cc1OC | ? | 9.2µM* | -56% | i | -20% | ?
COc1ccc2cc(/C(C)=N/NC(=O)c3cc(C)oc3C)ccc2c1 | ? | ? | -29% | ? | · | -16%
Cc1[nH]n2c(=O)c3c(nc2c1-c1ccccc1)CCCC3 | ? | ? | -21% | i | -17% | -5%
COc1cccc(N2CCN(C(=O)c3ccc4nc[nH]c4c3)CC2)c1 | 10% | -13% | -7% | i | -6% | -10%
O=C(N/N=C/c1ccco1)c1cccc(NC(=O)c2cccc(Cl)c2)c1 | -28% | ? | 3% | i | -10% | 15%
O=c1[nH]nc(Br)c(=O)n1C(c1ccccc1)c1ccccc1 | ? | 21µM* | -6% | i | -8% | -22%
Clc1ccccc1N1CCN(Cc2c[nH]c3ccccc23)CC1 | 5.2µM* | 2.6µM* | -49% | i | -23% | 16µM*
Cc1ccc(C(=O)CN2CCN(c3ccccn3)CC2)c(C)c1 | 11% | 0% | -3% | i | 1% | -3%
CCOC(=O)C1CCN(C(=O)c2ccc3c(c2)sc2nc(-c4ccc(OCC)cc4)cn23)CC1 | 6.5µM* | 7.3µM* | -15% | i | -24% | -30%
COc1ccccc1C(=O)Nc1cccc2cccnc12 | ? | ? | -13% | i | 63% | -23%
Cc1ccc2nc(SCC(=O)Nc3ccc(C)c([N+](=O)[O-])c3)[nH]c2c1 | -8% | ? | -13% | i | -18% | -24%
SMILES | TDP1 cell noCPT | DT40 TDP1 CPT | HepG2 tox | S2 tox | ATXN2 expr inh | TGFb SMAD3 inh
COc1cc2c(cc1OC)CN(CCC(=O)c1ccc(Br)cc1)CC2 | 1.6µM* | 3.7µM* | -27% | i | · | ?
Cn1nc(-c2ccc(C(=O)Nc3cccc(Cl)c3)cc2)c2ccccc2c1=O | ? | ? | -29% | 40µM* | 16µM* | -9%
Cc1ccc(NC(=O)c2c(F)cccc2Cl)cc1NS(C)(=O)=O | -7% | 5% | -13% | ? | -20% | 10%
Nc1c(Cl)cc(N=Nc2ccccc2)cc1Cl | 13µM* | ? | -62% | ? | 19% | ?
NCC1O[C@@H](OC2C(N)CC(N)C(O)C2O[C@@H]2OC(CO)C(O)C2O)C(N)C(O)C1O (stereo partly drawn) | -1% | -29% | · | · | · | ·
CCOc1cc(CNC(=O)c2ccc3c(c2)NC(=O)C2CCCCN32)cc(OCC)c1OCC (stereo not drawn) | ? | 18µM* | -21% | i | -19% | -4%
O=C(NC1CCCC1)C1CCN(C(=O)c2cccc(Cl)c2)CC1 | -17% | 8% | 3% | i | -5% | 0%
COc1ccc2cc3cc(C(=O)N4CCN(c5ccccc5F)CC4)oc3nc2c1 | ? | ? | -5% | i | 6% | ?
O=C(c1ccccc1F)N(Cc1cc2cc3c(cc2nc1N1CCOCC1)CCC3)CC1CCCO1 (stereo not drawn) | ? | -10%[9.04 µM] | · | i | · | ·
Cc1cccc(-c2cc(C(=O)Nc3cccnc3)c3ccccc3n2)c1 | ? | 21µM* | -28% | ? | 0% | 7%
CCCN(CC)C(CC)C(=O)Nc1c(C)cccc1C (stereo not drawn) | -13% | 0% | · | i | · | ·
COc1ccc2ccn(S(=O)(=O)c3ccccc3)c2c1 | ? | -15% | 4% | i | -8% | -5%
